Screening results: PubChem BioAssay, The Scripps Research Institute Molecular Screening Center
proKLK7 act – proKLK7 (human) activation, primary screen | activation, % at 7 µM | AID 652039 | P49862 | purified proKLK7, EDANS-DABCYL substrate fluorescence; 100% is mature enzyme control, 0% vehicle | 0.9% of 370,000 active;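 active means activation above the mean of all tested compounds plus 3 SD, computed per campaign excluding outliers beyond control limits, cut at about 13% in these data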
Target sequence (P49862 whole entry, looked up): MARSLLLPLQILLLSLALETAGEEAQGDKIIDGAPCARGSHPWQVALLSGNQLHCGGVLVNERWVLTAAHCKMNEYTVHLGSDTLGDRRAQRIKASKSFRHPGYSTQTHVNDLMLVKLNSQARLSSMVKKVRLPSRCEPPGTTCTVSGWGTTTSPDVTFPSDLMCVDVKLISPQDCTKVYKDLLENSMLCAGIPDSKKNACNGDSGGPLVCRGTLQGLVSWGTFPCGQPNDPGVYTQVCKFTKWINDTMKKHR
PLCg1 inh – inhibitors of human phospholipase C gamma1; P19174; purified PLC-gamma1, fluorogenic substrate, fluorescence; inhibition, % at 12.2 µM; 0.84% of 370,000 active; in the data active means inhibition above about 9.5%
ADAM17 inh – inhibits human ADAM17. P78536. recombinant ADAM17, EDANS/DABCYL FRET peptide cleavage. inhibition, % at 6.95 µM. 0.83% of 370,000 active;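 active means inhibition above the mean of compounds lying between control limits plus 3 SD, set per campaign, cut at about 8.5% in these data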;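 further: 0% = DMSO-only wells as the low control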
PLCb3 inh – blocks human PLC-beta3 enzyme activity; inhibition, % at 12.2 µM; AID 720704; 0.18% of 370,000 active; Purified PLC-beta3, fluorogenic substrate, fluorescence; in the data active means inhibition above about 11%;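 further: 0% = median of compound wells on plate and 100% = full blocker control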
ADAM10 inh – inhibitors of human ADAM10 | recombinant ADAM10, EDANS/DABCYL FRET peptide cleavage, 3 h | 0.62% of 370,000 active | AID 720582 | O14672 | inhibition, % at 7 µM;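 active means inhibition above a per-campaign cutoff equal to the mean of compounds falling between control-based bounds plus 3 SD, cut at about 20% in these data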;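 further: 0% = DMSO wells while the 100% control is not disclosed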
KLK7 act conf – confirmation of human kallikrein-7 zymogen activators | shares compounds with proKLK7 act | purified proKLK7, EDANS-DABCYL substrate fluorescence; scaled: vehicle 0, mature enzyme 100 | activation, % at 7 µM | 68% of 3,200 active | AID 686949;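 active means activation, as change over the incubation, above the mean of all tested compounds plus 3 SD, cut at about 13% in these data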
EDANS interfere – optically interferes with EDANS-DABCYL signal, flagging KLK7 hits | EDANS-DABCYL substrate fluorescence interference, no enzyme, 4 h; solvent 0%, active enzyme control 100% | 80% of 3,200 active | shares compounds with proKLK7 act | activation, % at 7 µM;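 active means activation above the all-compound mean plus 3 SD, ignoring values outside control-based bounds, cut at about 4.8% in these data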;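 further: value is the 4 h activation minus the activation read at time zero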
K7 EDANS ctr – optically interferes with EDANS-DABCYL fluorescence, kallikrein-7 activator counter-screen. EC50, µM. shares compounds with proKLK7 act. AID 720493. 20% of 250 active. EDANS-DABCYL peptide fluorescence interference, no enzyme;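 active means compounds that raise the fluorescence signal in this interference counterscreen, with EC50 at or below 10 µM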;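 further: intact quenched peptide substrate alone read at 355 nm excitation and 520 nm emission; signal is fluorescence gain from T0 to T4 after four hours at room temperature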
* = called active by the depositor; i = inactive; x = no result given. This is a sample that favours compounds with a hit; in the whole collection about 2.9% have one here.

SMILES	proKLK7 act	PLCg1 inh	ADAM17 inh	PLCb3 inh	ADAM10 inh	KLK7 act conf	EDANS interfere	others
CNC(=O)NC(=O)C(C)OC(=O)c1c2c(nc3ccccc13)/C(=C/c1cccs1)CC2 (stereo not given)	50.1*	i	-7.2	i	-28.6	85.4*	73.2*
O=C(Oc1ccc2c3c(c(=O)oc2c1)CCCC3)c1ccco1	294.7*	i	i	i	i	639.2*	631.2*
C[C@]12c3[nH]c4cc(-c5ccco5)ccc4c3CCN1C(=O)[C@@H](CC(=O)NCc1ccco1)C[C@@H]2C(=O)N1CCCCC1	84.3*	i	-139.5	i	-451.1	44.7*	81.8*
O=C(Nc1ccccc1Cl)OC1CC2CC1[C@H]1CCCCN1[C@H]2Cc1ccccc1 (stereo not given in full)	0.0	-2.8	-6.2	-3.3	-4.0	x	x
O=C(C[C@@H]1C=C[C@H](NC(=O)Cc2ccccn2)[C@@H](CO)O1)NCCc1ccccc1	0.2	-4.5	-6.9	-3.2	-14.5	x	x
CC(=O)OCCc1c2ccccc2c(CCCN(C)C)c2ccccc12	15.6*	-93.7	-481.5	-141.3	i	-7.8	-7.2
CCS(=O)(=O)Nc1ccc(-c2nc3cccnc3s2)cc1	63.9*	i	i	i	i	60.2*	67.6*
COC(=O)[C@H](C)NC(=O)[C@H](CC(C)C)NC(=O)OC(C)(C)C	-0.4	1.8	-1.6	0.5	0.4	x	x
O=C(c1ccccc1)c1ccc(OCCn2cnc3ccccc3c2=O)cc1	-0.1	-3.0	-3.5	-3.7	8.7	x	x
CCC(C)NC(=O)CN1c2cccc3cccc(c23)S1(=O)=O (stereo not given)	14.2*	-213.4	-73.5	-310.9	-180.9	6.5	9.6*
NC(N)=Nc1ccc(C=C2C=Cc3ccccc32)cc1	0.7	6.6	-0.3	2.8	6.5	x	x
COC(CNC(=O)c1ccc2c(c1)nc(C)n2-c1cccc(C)c1)OC	0.6	-4.4	-7.6	-10.4	2.8	x	x
COc1ccc(NC(=S)NC(NC(=O)c2ccccc2Cl)C(Cl)(Cl)Cl)c([N+](=O)[O-])c1 (stereo not given)	-0.2	5.4	3.3	-0.1	2.8	x	x
CCCCN(C)CCNC(=O)c1cc2cc3ccc(OC)cc3nc2o1	100.3*	i	i	i	i	53.6*	76.7*
O=C(O)c1ccc(-n2nnnc2SCc2cccc(Br)c2)cc1	-0.9	1.0	-3.0	-2.9	-1.8	x	x
C[n+]1ccc(/C=C/c2c[nH]c3ccc(F)cc23)cc1	15.3*	-266.6	1.4	-404.9	-13.3	10.3	14.1*
O=C(O)c1ccc(/C=N/NC(=O)c2cc(-c3cccs3)nc3ccccc23)cc1	23.2*	-344.2	-205.9	-435.1	i	28.5*	20.6*	K7 EDANS ctr=i
O=C(N/N=C/c1c[nH]c2ccccc12)c1[nH]c2ccc(Br)cc2c1-c1ccccc1	83.5*	-318.8	-13.9	-446.8	-42.6	-52.2	-39.1
Cc1cccc(-n2c(O)c(C=Nc3ccccc3O)c3ccccc3c2=O)n1	17.8*	-50.1	-25.8	-85.5	-64.1	10.7	9.4*
C=CCN1C(C(=O)OC)CN(Cc2cn(Cc3ccc(F)cc3)nn2)CCS1(=O)=O (stereo not given)	-0.1	3.8	-0.8	7.0	3.3	x	x
Cc1ccc2nc3c(c(N)c2c1)CCN3c1ccccc1	105.7*	i	i	i	i	-188.0	-83.7
CCOC(=O)N1CCC2(CC1)CC(=O)c1cc(O)ccc1O2	1.7	-33.5	1.2	-38.6	-2.0	x	x
COCCNc1cc(C)nc2c3c(C)cc(C)nc3nn12	81.2*	i	i	i	i	70.5*	62.7*
O=C(O)CCC(=O)NN1C(=O)c2ccccc2NC1c1ccco1 (stereo not given)	14.7*	-315.4	-225.8	-432.5	i	49.1*	15.6*	K7 EDANS ctr=>69.5
O=C(NCCO)Nc1ccc2nsnc2c1	21.9*	i	-150.0	i	i	39.8*	40.7*
SMILES	proKLK7 act	PLCg1 inh	ADAM17 inh	PLCb3 inh	ADAM10 inh	KLK7 act conf	EDANS interfere	others
CNc1ccc2ncc(-c3cccc(C(=O)N(C)C)c3)n2n1	41.9*	i	i	i	i	39.6*	41.8*
Cc1cccn2c(=O)c3cc(C(=O)N4CCOCC4)n(C)c3nc12	19.5*	-370.7	-159.4	i	i	46.3*	35.2*	K7 EDANS ctr=>69.5
Cc1nnc(N/N=C/c2c(Cl)cccc2Cl)n1N	0.4	4.6	-3.8	4.8	-4.3	x	x
Cc1cccn2c(=O)c3cc(C(=O)N4CCN(C(=O)c5ccco5)CC4)n(C)c3nc12	19.8*	i	-351.9	i	i	23.4*	34.7*
N#Cc1cccc(NC(=O)OCCN2C(=O)CCC23CCC(c2ccc(Cl)cc2)CC3)c1 (stereo not given)	0.7	0.2	0.2	3.0	1.1	x	x
CNc1cncc(-c2ccc(F)cc2F)n1	13.9*	-457.5	i	i	i	19.8*	49.5*
O=C(CSc1nnc(-c2cccnc2)n1Cc1ccco1)Nc1ccc(F)cc1Cl	-0.4	-1.4	-9.7	-1.4	-12.3	x	x
COc1cccc(C(=O)NC2CC3CCCC(C2)N3Cc2ccc(C)cc2)c1 (stereo not given)	0.0	1.5	2.2	-1.0	5.2	x	x
Cc1cc(=O)oc2cc(OC(=O)c3nn(C(C)C)c(=O)c4ccccc34)ccc12	45.7*	i	i	i	i	69.8*	79.0*
CCOc1ccc(Oc2c(Cl)c(Br)nn(Cc3cccc4ccccc34)c2=O)cc1	0.4	2.2	-2.6	2.1	-3.5	x	x
COc1ccccc1-c1c(C)oc2c(CN3CCCCC3C)c(O)ccc2c1=O (stereo not given)	53.1*	i	i	i	i	65.8*	69.1*
COC(=O)[C@]12C[C@H](CC(=O)N3CCCC3)C(=O)N(Cc3ccc(Cl)cc3Cl)C1=C[C@H](COCc1ccccc1)O[C@@H]2C	0.7	4.5	4.2	2.8	6.1	x	x
OC(C1=CC(=Cc2ccncc2)c2ccccc21)c1ccncc1 (stereo not given)	0.3	-2.5	-0.3	-1.0	4.4	x	x
CCOC(=O)C1CCN(C(=O)c2cccc(C(=O)N3CCC(C(=O)OCC)CC3)c2)CC1	-0.4	2.4	3.5	3.5	15.7	x	x
CN(C)c1ccc(C(CNC(=O)c2ccc(C#N)cc2)c2c[nH]c3ccccc23)cc1 (stereo not given)	-0.3	-1.0	6.8	0.5	12.7	x	x
CCOC(=O)C1=C(CSc2nc(-c3ccncc3)ccc2C#N)OC(N)=C(C#N)C1c1ccc(OC)cc1 (stereo not given)	25.8*	-417.8	-16.9	-479.1	-40.6	66.9*	65.7*
O=C(NNC(=O)C1CC1)c1ccc(F)cc1F	-0.3	-18.5	-5.7	1.2	-13.6	x	x
CC(=O)N1CCc2cc(S(=O)(=O)NCCC(=O)N(C)Cc3ccccc3F)ccc21	0.2	1.3	-3.5	-4.7	-13.0	x	x
CNS(=O)(=O)c1cccc(C(=O)OCc2cc(=O)oc3c(C)c(O)ccc23)c1	265.3*	-259.3	-44.0	-391.2	-107.7	602.7*	606.9*
COc1ccc(C(C#N)=Cc2cc(OC)c(OC)c(OC)c2)cc1	-0.3	-13.8	-2.3	-17.6	-7.8	x	x
